High-throughput results deposited in PubChem BioAssay by Broad Institute.
AF4-AF9 inh: blocks AF4 peptide binding to human AF9; P42568; AlphaScreen, biotin-AF4 peptide binding to FLAG-AF9; inhibition, % at 10 µM; hit rate 0.47% among 350,000; AID 651704;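 active means every replicate reaching a set inhibition limit, whatever the replicate mean, cut at about 25% in these data; inconclusive means mean inhibition reaches that limit but some replicates miss it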
NSD2 inh: inhibitors of human histone methyltransferase NSD2; hit rate 0.54% among 310,000; NSD2 peptide methylation, AlphaScreen, 120 min; O96028; AID 743445; inhibition, % at 12.5 µM; in the data active means inhibition above about 50%
RAD52 inh: blocks human RAD52 DNA annealing | recombinant RAD52 DNA annealing, FRET fluorescence | inhibition, % at 18.7 µM | AID 651710 | hit rate 0.46% among 360,000;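 active means every replicate showing at least 50% inhibition; inconclusive means mean inhibition at least 50% but not in every replicate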
Target sequence (P43351 whole entry, looked up): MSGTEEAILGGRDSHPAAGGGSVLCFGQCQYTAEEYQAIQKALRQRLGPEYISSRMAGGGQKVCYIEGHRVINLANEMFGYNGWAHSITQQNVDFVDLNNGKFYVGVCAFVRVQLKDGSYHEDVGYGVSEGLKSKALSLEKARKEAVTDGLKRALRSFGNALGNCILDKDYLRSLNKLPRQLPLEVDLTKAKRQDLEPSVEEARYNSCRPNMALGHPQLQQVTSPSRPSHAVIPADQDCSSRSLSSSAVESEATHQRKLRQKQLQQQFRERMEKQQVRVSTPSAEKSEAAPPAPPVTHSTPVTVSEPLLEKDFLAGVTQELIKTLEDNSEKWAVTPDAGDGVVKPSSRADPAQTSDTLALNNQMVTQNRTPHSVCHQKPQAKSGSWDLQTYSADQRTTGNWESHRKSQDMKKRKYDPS
CASP6 VEID inh: blocks human caspase-6 cleavage activity | purified caspase-6, Z-VEID-R110 cleavage fluorescence | AID 686996 | hit rate 0.53% among 350,000 | P55212 | inhibition, % at 12.5 µM;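 active means mean inhibition across replicates at least about 35%, with every replicate also reaching that limit, limit read from the data; inconclusive means only one of the two criteria met; inactive means neither criterion met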
miR122 inh: inhibitors of miR-122 in Huh7 cells. Huh7 miR-122 Renilla luciferase sensor, 48 h; neutral wells = 0, positive control = 100. activation (reporter increase), % at 12.5 µM. hit rate 0.3% among 340,000. AID 602342;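 active means mean replicate activation score at least 90 and every replicate individually at or above 90; inconclusive means only one of the two criteria met; inactive means neither criterion met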;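 further: higher luciferase means less miR-122 activity so hits act as miR-122 inhibitors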
A number is an active result; n = inactive; u = inconclusive; x = not tested or not shown; ! = repeats disagree; [ ] = remark or other dose. An excerpt weighted towards active compounds, which were near 1.5% of everything screened.

SMILES	AF4-AF9 inh	NSD2 inh	RAD52 inh	CASP6 VEID inh	miR122 inh
O=C(COC(=O)c1cccc(OC(F)F)c1)Nc1cccc(S(=O)(=O)N2CCCC2)c1	n	n	n	60	n
COC(=O)[C@@H]1[C@@H](CO)[C@@H]2Cn3c(cccc3=O)[C@@H]2N1CC1CCOCC1	n	x	n	74	x
COc1cc(NCCCCCCCN)c2ncccc2c1	x	x	x	x	n
COC(=O)c1sccc1NC(=S)Nc1ccc(F)cc1	x	n	x	x	147.2
Cc1cc2oc(=O)cc(CSc3nc(N)cc(N)n3)c2cc1C(C)C	x	n	x	x	n
O=C(CCN1C(=O)/C(=C\C=C\c2ccccc2)SC1=S)Nc1ccccc1C(=O)O	n	n	n	45	n
CCCNC(=O)[C@H]1[C@H](CO)[C@H]2Cn3c(ccc(C4=CCCC4)c3=O)[C@@H]1N2	n	x	n	n	n
Fc1ccc(-c2ccc(C3[C@@H]4CN(Cc5cccc(F)c5)C[C@H]3N4)cc2)cc1 (some centres not stated)	u	x	94!	n	x
CN1C(=O)c2cc(NC(=O)Nc3ccccc3)ccc2OC[C@H]2O[C@@H](CC(=O)NC3CCC3)CC[C@H]21	n	x	n	n	n
CCCCn1c(N)c(N(CCC(C)C)C(=O)COC(=O)c2sccc2C)c(=O)[nH]c1=O	n	n	n	n	n
CC(=O)Nc1ccc(S(=O)(=O)NC2=C(N3CCN(Cc4ccccc4)CC3)C(=O)c3ccccc3C2=O)cc1	40.6	n	n	n	n
Cc1cc(/C=N/N2CCN(C)CC2)c(C)n1-c1ccc(Cl)cc1	48.3	n	n	n	n
O=S(=O)(c1cccs1)N1CCCCN2[C@H](CO)[C@H](c3ccc(C4=CCCCC4)cc3)[C@@H]2C1	n	x	n	n	n
C=C[C@]1(C)C=C2C(=O)[C@@]3(O)OC(=O)[C@@]4(CCCC(C)(C)[C@H]34)[C@@]2(O)CC1	n	x	n	37	n
COc1c(C=O)cc2c3c1CCCN3CCC2	n	n	n	n	n
CCCCC(NC(=O)Cc1c(C)c2cc3c(-c4ccccc4)coc3c(C)c2oc1=O)C(=O)O (configuration not stated)	n	n	n	60	n
O=C(C1CCOCC1)N1CC(=O)N2[C@H](CO)[C@H](c3ccc(C#Cc4cccc(F)c4)cc3)[C@@H]2C1	n	x	n	n	x
CCN(CCCn1c(=S)[nH]c2ncccc2c1=O)c1ccccc1	x	n	x	x	n
CCn1c(-c2ccccc2)csc1=Nc1ccc(O)cc1	48.7	n	n	n	x
Cc1ccc(C2CC(c3cccs3)=NN2S(=O)(=O)c2ccc(C)cc2)cc1 (configuration not stated)	n	n	n	n	98.1
O=C(ONC(=O)C1CCCCC1C(=O)NOC(=O)c1ccccc1)c1ccccc1 (configuration not stated)	n	n	n	40	n
C[C@@H]1CN([C@H](C)CO)C(=O)c2cccc(NC(=O)Nc3cccc4ccccc34)c2O[C@H]1CN(C)S(=O)(=O)c1cn(C)cn1	n	x	n	n	n
Cn1c(NC(=O)c2ccccc2F)cc(=O)n(C)c1=O	n	x	n	n	n
COc1ccc2c3c(n(C)c2c1)[C@H](CO)NCC31CCN(Cc2ccc(Cl)cc2)CC1	44.1	x	x	x	x
O=C(C[C@@H]1CC[C@@H]2[C@H](COC[C@H](O)CN2CC2CC2)O1)NCc1ccc(Cl)cc1	n	x	n	n	n
SMILES	AF4-AF9 inh	NSD2 inh	RAD52 inh	CASP6 VEID inh	miR122 inh
COC(=O)c1ccc(C(c2c(C)[nH][nH]c2=O)c2c(C)[nH][nH]c2=O)cc1	n	n	n	n	n
CC(=O)N1[C@H](CO)[C@H](c2ccccc2)[C@H]1CN(CC(C)C)C(=O)c1ccccn1	n	x	n	x	n
C[C@H](CO)N1C[C@H](C)[C@H](CN(C)C(=O)C2CCCCC2)OCCCC[C@H](C)Oc2ccc(NC(=O)NC3CCCCC3)cc2C1=O	n	x	n	n	n
CC(C)NC(=O)N(C)C[C@H]1Oc2c(NC(=O)CCCCCC(=O)Nc3ccccc3N)cccc2C(=O)N([C@H](C)CO)C[C@H]1C	n	x	n	n	x
COc1cc(O)c(C(CC(=O)N2CCCC(C)C2)c2ccc(N(C)C)cc2)c(OC)c1 (configuration not stated)	n	x	n	n	n
Cc1ccc(-c2ccc(C3[C@@H]4CN(Cc5cccnc5)C[C@H]3N4)cc2)cc1 (some centres not stated)	n	x	53!	n	x
O=C(NC(=S)Nc1ccc(S(=O)(=O)NC2CCCCC2)cc1)c1cccs1	n	n	n	n	396.5
CCn1nc2cc(C(=O)NCCc3cccs3)ccc2c1OC	26	x	n	n	n
Cc1nc2oc3c(NCC4CCCO4)ncnc3c2c2c1COC(C)(C)C2 (configuration not stated)	x	n	x	x	n
CCOc1ccc(S(=O)(=O)NCCN2CCOCC2)c2ccccc12	x	n	x	x	108
CO[C@H]1CN(C)C(=O)c2cc(NC(=O)Nc3ccccc3)ccc2OC[C@H](C)N(C(=O)Nc2c(C)noc2C)C[C@@H]1C	n	x	n	n	x
COc1ccc(NC(=O)N2[C@@H]3CNC[C@H]2C3c2ccc(-c3ccc(F)cc3)cc2)cc1 (some centres not stated)	n	x	57	n	x
CC(=O)N1[C@@H]2c3cccc(=O)n3C[C@H]1[C@H](CO)[C@H]2C(=O)NCC1CCCCC1	n	x	63	n	n
C/C=C/c1ccc2c(c1)O[C@H](CN(C)S(=O)(=O)c1ccc(F)cc1)[C@H](C)CN([C@@H](C)CO)S2(=O)=O	n	x	n	n	n
O=C([C@@H]1[C@@H](CO)[C@@H]2Cn3c(cccc3=O)[C@@H]2N1Cc1cc(F)ccc1F)N1CCOCC1	n	x	n	49	x
CS(=O)(=O)N(CC(=O)Nc1cccc([N+](=O)[O-])c1)c1ccccc1	n	n	n	n	x
CC(C)NC(=O)N(C)C[C@H]1OCCCC[C@H](C)Oc2ccc(NS(=O)(=O)c3cccs3)cc2C(=O)N([C@@H](C)CO)C[C@H]1C	n	x	n	n	n
O=C(C[C@@H]1C=C[C@@H](NC(=O)C2CC2)[C@@H](CO)O1)NCCc1cscn1	n	x	n	n	x
CC(C)(C)c1ccc(OCCNCc2ccccc2)cc1	n	n	n	n	n
CCOC(=O)Nc1ccc(NS(=O)(=O)c2ccc(C)cc2)cc1	x	n	x	x	206
O=C(CSc1nnc(Nc2ccccc2F)s1)NC(=O)CN1CCCC1=O	n	n	n	42	n
COc1ccc(S(=O)(=O)Nc2ccc3c(c2)CC(=O)N([C@@H](C)CO)C[C@@H](C)[C@@H](CN(C)Cc2ccc(Cl)c(Cl)c2)O3)cc1	n	x	n	n	n
CC(C)NC(=O)COC(=O)c1ccc(NS(=O)(=O)c2ccc3c(c2)OCCO3)cc1	x	n	x	x	279.7
Cc1ccc(S(=O)(=O)Nc2ccc3c(c2)C(=O)N([C@H](C)CO)C[C@H](C)[C@@H](CN(C)Cc2ccc(Cl)c(Cl)c2)OCCCC[C@H](C)O3)cc1	n	x	n	n	n
